# Compound activity as filed in PubChem.
# Tau fluor cs: counter-screen for tau fibril formation inhibitors | tau K18 P301L Alexa594 fluorescence, heparin fibrillization | Potency, µM (titrated, usually from 57.7 µM), inactives show top-dose activity change, negative = decrease | hit rate 0.93% among 280,000; further: potency means the concentration at half of the fitted maximal effect; nearly all actives have a fitted effect of over 55% in size
#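 Human K18 P301L tau (15 uM unlabeled plus 0.24 uM Alexa 594-labeled, final) in 100 mM sodium acetate pH 7 was mixed with compound and 20 uM heparin and incubated 6 hr at 37 C.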
# G9a block: blocks human histone lysine methyltransferase G9a; hit rate 8.8% among 350,000; Potency, µM (doses to about 102 µM), without a hit: top-dose activity, negative = inhibition, hits mostly inhibitors; Q96KQ7; G9a H3K9 monomethylation, AlphaScreen, 2 h; AID 504332; further: potency means the concentration at half of the fitted maximal effect; nearly all actives have a fitted effect of over 75% in size
# Target sequence (Q96KQ7 913-1193 limits assumed): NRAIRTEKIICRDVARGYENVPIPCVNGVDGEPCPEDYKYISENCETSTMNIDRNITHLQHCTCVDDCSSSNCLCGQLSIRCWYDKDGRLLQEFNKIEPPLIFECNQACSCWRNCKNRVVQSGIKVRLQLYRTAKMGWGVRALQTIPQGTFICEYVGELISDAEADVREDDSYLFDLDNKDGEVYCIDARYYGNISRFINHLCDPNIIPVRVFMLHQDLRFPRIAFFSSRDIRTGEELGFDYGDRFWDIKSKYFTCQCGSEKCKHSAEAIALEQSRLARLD
#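 Quantitative HTS format: methyltransferase activity on a biotin-tagged H3K9 peptide is measured by AlphaScreen, using a rabbit anti-monomethyl-H3K9 antibody with streptavidin donor and anti-IgG acceptor beads. Final levels are 20 nM enzyme, 500 nM peptide, 20 uM SAM; 2 h RT.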
# Coupling enz: counter-screen for Giardia aldolase inhibitors: coupling enzyme system; hit rate 0.67% among 290,000; coupling enzyme system counterscreen, AmpLite Red fluorescence; activity change, negative = inhibition, % at 58.2 µM, hits read low; in the data active means activity change below about -30%
#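 Counterscreen of the coupled detection system alone, without aldolase: glyceraldehyde-3-phosphate coupling enzymes plus AmpLite Red readout. Compounds at 57.5 uM final, 10 min RT preincubation, 20 min RT reaction, fluorescence 525/598 nm.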
# Sfp PPTase inh: Sfp phosphopantetheinyl transferase inhibition; Q9F4F7; Biochemical Sfp PPTase activity, qHTS; Potency, µM, for inactives: largest response in the series, negative = inhibition, most hits filed as inhibitors; hit rate 3.5% among 310,000; AID 1490;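 further: the enzyme is Sfp with the accession as filed and its product quenches rhodamine fluorescence; potency means the concentration at half of the fitted maximal effect; 0% = enzyme reaction without inhibitor and -100% = no enzyme wells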
#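 With Hepes-Na pH 7.6 buffer containing 10 mM MgCl2, Sfp (15 nM) modified BHQ-2-YbbR (12.5 uM) using rhodamine-CoA (5 uM). Two reads 30 minutes apart at 525/598 nm yielded each well's rate.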
# Tau ThT inhib: inhibitors of human tau fibril formation, thioflavin T binding | Potency, µM (highest dose often 57.4 µM), inactives show at the highest dose activity, negative = inhibition, usual class: inhibitors | hit rate 2.1% among 270,000 | AID 1460 | P10636 | recombinant tau K18 P301L (four-repeat tau fragment), heparin-induced fibrillization, ThT fluorescence; further: potency means the concentration at half of the fitted maximal effect; nearly all actives have a fitted effect of over 55% in size
#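 Recombinant human tau K18 fragment […] carrying P301L, 15 uM unlabeled plus 0.24 uM Alexa 594-labeled, was fibrillized with 20 uM heparin in 100 mM sodium acetate pH 7 for 6 hr at 37 C; 30 uM ThT fluorescence read after 1 hr.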
# Tau FP inhib: blocks human tau fibril formation measured by polarization; P10636; K18 P301L tau heparin fibrillization, Alexa594 FP, 6 h; Potency, µM (highest dose often 57.7 µM), for the others: at the top dose activity, negative = inhibition, usual class: inhibitors; hit rate 0.39% among 280,000; AID 1468; further: potency means the concentration at half of the fitted maximal effect; nearly all actives have a fitted effect of over 55% in size
#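 FP of Alexa 594-tau after heparin (20 uM) induction. Substrate: human K18 P301L, 15 uM unlabeled, 0.24 uM labeled. Buffer 100 mM sodium acetate pH 7. 6 hr, 37 C.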
# * = called active by the depositor; ? = inconclusive; . = no result shown; [ ] = remark or other dose. An excerpt weighted towards active compounds, which were near 11% of everything screened. Unless noted, the call rests on the fitted dose curve; in most records, active means well fitted curve in the direction sought with a large enough effect; inconclusive means small, poorly fitted or top-dose-only effect, or another doubt; inactive means no such curve, though single readings can be large; an effect the other way counts as inactive or inconclusive. Unless noted, on the % scale 0 is the no-effect control and ±100 the full control effect.
SMILES,Tau fluor cs,G9a block,Coupling enz,Sfp PPTase inh,Tau ThT inhib,Tau FP inhib
O=C(c1ccccc1)N1CCN(CC2CC=CCC2)CC1 (centres undefined),-0.8%,2.24µM*,3.9,?,2.0%,-0.6%
C/C(=N\Nc1cccc2cccnc12)c1ccccn1,-21.9%,14.1µM*,-3.3,-9.3%,?,2.3%
COc1ccc(Cl)cc1NC(=O)Cn1c(=O)n(Cc2cccs2)c(=O)c2cccnc21,-17.3%,13.0%[59 µM],.,.,4.1%,?
C=C(C)COc1ccc2c(C)c(CCC(=O)NC3CC3)c(=O)oc2c1,.,27.2%,0.4,4.5%,.,.
O=C1CCCN1CCC1CCN(C2CC(=O)N(c3ccc(F)cc3)C2=O)CC1 (centres undefined),1.6%,14.1µM*,3.4,-14.4%,-16.9%,3.7%
